From PubChem BioAssay (NCATS)
Results filed as inconclusive are left out. Activity calls are given as the source filed them. Unless noted, the call rests on the fitted dose curve; in most records, active means well fitted curve in the direction sought with a large enough effect; inconclusive means small, poorly fitted or top-dose-only effect, or another doubt; inactive means no such curve, though single readings can be large; an effect the other way counts as inactive or inconclusive.

Columns and labels:
[1] = system: Es-2; assay: Primary qHTS to identify gynecologic anti-cancer compounds using libraries of approved drugs and bioactive compounds (AID 1345084); conditions: Gynecologic cancer cell panel viability, ATPlite luminescence, 48 h; series mostly up to 57.5 µM; further: on the % scale 0 is the no-effect control and ±100 the full control effect; nearly all actives have a fitted effect of over 55% in size
How it was run: (§1)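 Luminescence from the ATPlite ATP-monitoring reagent indicates viable cell number; lower signal means cytotoxicity. Cells received compound 16 h after seeding and were exposed for 48 h across five concentrations.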

[2] = system: HeLa; assay: as above; conditions: Gynecologic cancer cell panel viability, ATPlite luminescence, 48 h; series mostly up to 57.5 µM
How it was run: as §1

[3] = system: Hek293T; assay: as above; conditions: Gynecologic cancer cell panel viability, ATPlite luminescence, 48 h, control line for the selectivity index; series mostly up to 57.5 µM
How it was run: as §1

[4] = system: JEG-3; assay: as above; conditions: Gynecologic cancer cell panel viability, ATPlite luminescence, 48 h; series mostly up to 57.5 µM
How it was run: as §1

[5] = system: OV90; assay: as above; conditions: Gynecologic cancer cell panel viability, ATPlite luminescence, 48 h; series mostly up to 57.5 µM
How it was run: as §1

[6] = system: PA-1; assay: as above; conditions: Gynecologic cancer cell panel viability, ATPlite luminescence, 48 h; series mostly up to 57.5 µM
How it was run: as §1

[7] = system: SKOV3; assay: as above; conditions: Gynecologic cancer cell panel viability, ATPlite luminescence, 48 h; series mostly up to 57.5 µM
How it was run: as §1

[8] = system: Tov-21-G; assay: as above; conditions: Gynecologic cancer cell panel viability, ATPlite luminescence, 48 h; series mostly up to 57.5 µM
How it was run: as §1

[9] = system: Tov112D; assay: as above; conditions: Gynecologic cancer cell panel viability, ATPlite luminescence, 48 h; series mostly up to 57.5 µM
How it was run: as §1

[10] = Drug repurposing screens with cells derived from glioblastoma tumor samples (AID 1345199); conditions: GBM patient neurospheres viability, ATP luminescence, 48 h; further: nearly all actives have a fitted effect of over 40% in size; further: potency means the concentration at half of the fitted maximal effect; on activity, negative = cell killing: on the % scale 0 is the no-effect control and ±100 the full control effect
How it was run: (§2)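 Primary testing used CD133+ neurospheres from four GBM patients, seven concentrations, 48 h exposure and ATP-based viability; confirmation added three slower-growing patient lines.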

[11] = system: astro; assay: as above; conditions: viability, ATP luminescence, 48 h; series mostly up to 45.9 µM
How it was run: as §2

[12] = molecular target: Nuclear receptor subfamily 1 group I member 2 (Rattus norvegicus) (UniProt Q9R1A7); assay: qHTS assay for small molecule activators of the rat pregnane X receptor (rPXR) signaling pathway (AID 651751; call rule not given here; further: 0% is about no effect); conditions: rPXR reporter cells, luciferase (One-Glo), 24 h
[13] = qHTS assay for small molecule activators of the human pregnane X receptor (PXR) signaling pathway (AID 720659; call rule not given here; further: 0% is about no effect)
[14] = at 45.9 µM (top of the series), tumour line B
[15] = at 45.9 µM (top of the series), tumour line D
[16] = at 46.1 µM (top of the series), tumour line C

Chain of Nuclear receptor subfamily 1 group I member 2 (Rattus norvegicus) (Q9R1A7 whole entry, looked up): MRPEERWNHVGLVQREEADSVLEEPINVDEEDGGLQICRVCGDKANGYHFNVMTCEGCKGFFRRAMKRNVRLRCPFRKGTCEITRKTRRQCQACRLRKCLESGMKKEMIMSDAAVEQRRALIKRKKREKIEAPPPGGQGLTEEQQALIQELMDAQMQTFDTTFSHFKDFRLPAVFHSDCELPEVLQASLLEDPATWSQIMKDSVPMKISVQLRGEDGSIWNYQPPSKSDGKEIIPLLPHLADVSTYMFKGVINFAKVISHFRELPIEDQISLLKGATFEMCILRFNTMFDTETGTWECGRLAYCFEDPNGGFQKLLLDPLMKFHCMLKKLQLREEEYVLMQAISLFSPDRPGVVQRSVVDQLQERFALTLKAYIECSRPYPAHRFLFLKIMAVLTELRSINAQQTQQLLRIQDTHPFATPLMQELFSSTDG

O=C(NCCO[N+](=O)[O-])c1cccnc1
inactive: Potency [1] | Potency [2] | Potency [3] | Potency [4] | Potency [5] | Potency [6] | Potency [7] | Potency [8] | Potency [9] | activity, negative = cell killing [10, 14] -0.47% | activity, negative = cell killing [10, 15] -18.1% | activity, negative = cell killing [10, 16] -10.1% | Potency [11]

Cc1c(OCC(F)(F)F)ccnc1CS(=O)c1nc2ccccc2[nH]1 (centres undefined)
inactive: Potency [1] | Potency [2] | Potency [3] | Potency [4] | Potency [5] | Potency [6] | Potency [7] | Potency [8] | Potency [9] | Potency [11]

N=C(N=C(N)N)N1CCOCC1
inactive: Potency [1] | Potency [2] | Potency [3] | Potency [4] | Potency [5] | Potency [6] | Potency [7] | Potency [8] | Potency [9] | Potency [11]

CC(C)[C@H](N)C(=O)OCCOCn1cnc2c(=O)[nH]c(N)nc21
inactive: Potency [1] | Potency [2] | Potency [3] | Potency [4] | Potency [5] | Potency [6] | Potency [7] | Potency [8] | Potency [9] | activity, negative = cell killing [10, 14] -5.53% | activity, negative = cell killing [10, 15] -4.6% | activity, negative = cell killing [10, 16] 14.5% | Potency [11]

CC1(C)NC(=O)N(c2ccc([N+](=O)[O-])c(C(F)(F)F)c2)C1=O
inactive: Potency [1] | Potency [2] | Potency [3] | Potency [4] | Potency [5] | Potency [6] | Potency [7] | Potency [8] | Potency [9] | max response [12] -9.05% | outcome [13]

O=C(NCC1CCCCN1)c1cc(OCC(F)(F)F)ccc1OCC(F)(F)F (centres undefined)
inactive: Potency [1] | Potency [2] | Potency [3] | Potency [4] | Potency [5] | Potency [6] | Potency [8] | Potency [9] | activity, negative = cell killing ([10]; at 46 µM (top of the series), tumour line A) 20.5% | activity, negative = cell killing [10, 16] -6.86%

COCCCOc1ccnc(CS(=O)c2nc3ccccc3[nH]2)c1C (centres undefined)
active: Potency [11] 22.4 µM
inactive: Potency [1] | Potency [2] | Potency [3] | Potency [4] | Potency [5] | Potency [6] | Potency [7] | Potency [8] | Potency [9]

CCOC(=O)c1c(C)n(C)c2ccc(O)cc12
inactive: Potency [1] | Potency [2] | Potency [3] | Potency [4] | Potency [5] | Potency [6] | Potency [7] | Potency [8] | Potency [9] | activity, negative = cell killing [10, 14] -14.1% | activity, negative = cell killing [10, 15] -23.4% | Potency [11]
